Results: PubChem BioAssay AID493083 (Broad Institute, 2011)
Hit rate of the full screen: of about 2,400 compounds, about 95 (4%) were called active. Not shown: some 3% with an inconclusive outcome.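 How the source made its calls: active means compounds lowering signal whose fitted AC50 is at most ten times the top tested dose; inconclusive means flat fit with moderate inhibition, or poor curve fit; inactive means the rest.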 A selection follows. Results with a measured potency or affinity are listed apart.

assay: decrease of heat-induced HSF-1 GFP reporter, dose response, NIH3T3 R4 cells, GFP/RFP, cherry-pick, set 3 (AID 493083); conditions: NIH3T3 R4 HSF-1 GFP reporter, heat shock, 48 h; series mostly up to 19.5 µM

outcome, inactive:
COc1ccc(N2CCN(c3ccc(NC(=O)NN)cc3)CC2)cc1
Cc1cc(NC(=O)c2ccc3nc(C)sc3c2)no1
COc1ccccc1N1CCN(C(=S)Nc2ccc(F)cc2)CC1
O=c1[nH]cc(S(=O)(=O)c2ccccc2)[nH]1
CC1CCN(CC(=O)NC2CCCCC2)CC1
CCS(=O)(=O)N1CCN(C(=O)c2ccccc2)CC1
Cc1ccc2c(c1)c(C)c(C)n2CC(O)Cn1nnc2ccccc21 (stereo not drawn)
O=S1(=O)N[C@H](c2ccccc2)C[C@H](c2ccc(C(F)(F)F)cc2)O1
CC(C)[C@H](NC(=O)Cc1ccccc1)C(=O)OCc1cc(=O)n2c(n1)sc1ccccc12
Cc1ccc(CN2CCN(Cc3cccc(OCCO)c3)CC2CCO)o1 (stereo not drawn)
Fc1ccc(-n2cc(CNCCc3ccccn3)c(-c3ccccc3Cl)n2)cc1
Cc1ccc(-c2nn(-c3ccccc3)cc2CN(C)C(=O)CCC(=O)O)cc1C
CN=c1scc(-c2ccccc2F)n1/N=C/c1ccc[nH]1
CN=c1scc(-c2cccs2)n1/N=C/c1ccccc1O
CN(C)S(=O)(=O)c1ccc(-c2csnn2)s1
CCn1c(C(C#N)/C(=N\S(=O)(=O)c2cccs2)c2ccccc2)nc2ccccc21 (stereo not drawn)
Cc1ccc(S(=O)(=O)N2CCC(C(=O)N[C@@H](Cc3ccccc3)C(=O)O)CC2)cc1
CCN1C(=O)c2ccccc2S(=O)c2ccc(C(=O)NCc3ccc(OC)cc3)cc21 (stereo not drawn)
Cc1ccc(C(=O)Nc2cc3ccccc3oc2=O)cc1
Cc1nc2ccc(NC(=O)N3CCSCC3)cc2s1
COc1ccc(CNC(=O)CCCNC(=O)c2ccc(Cl)cc2)cc1OC
COC(=O)c1cc(S(=O)(=O)NCc2ccc(F)cc2)cn1C
C=CCOc1ccccc1CN(C(=O)CCl)c1ccc2c(c1)OCO2
